D2 ag-1 = agonists of human D2 dopamine receptor (beta-arrestin). activation, % (test concentration not listed). DiscoveRx PathHunter D2 beta-arrestin, luminescence, 90 min; 100% = 57 uM dopamine signal. P14416. AID 624465. 0.084% of 360,000 active; in the data active means activation above about 40%; inconclusive means between about 15% and that limit
Target sequence (P14416 whole entry, looked up): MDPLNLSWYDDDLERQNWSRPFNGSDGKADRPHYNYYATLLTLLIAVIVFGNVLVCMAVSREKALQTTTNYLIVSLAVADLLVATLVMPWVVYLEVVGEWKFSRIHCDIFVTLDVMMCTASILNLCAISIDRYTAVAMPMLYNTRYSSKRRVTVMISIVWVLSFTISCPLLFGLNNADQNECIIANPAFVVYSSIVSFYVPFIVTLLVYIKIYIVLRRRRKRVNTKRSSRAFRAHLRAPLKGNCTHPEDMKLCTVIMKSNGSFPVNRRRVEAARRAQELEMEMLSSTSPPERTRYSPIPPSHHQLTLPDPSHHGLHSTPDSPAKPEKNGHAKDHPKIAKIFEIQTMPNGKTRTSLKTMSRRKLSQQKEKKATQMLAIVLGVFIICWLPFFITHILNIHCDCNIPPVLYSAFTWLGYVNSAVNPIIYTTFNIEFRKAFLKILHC
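DiscoveRx PathHunter D2 beta-arrestin cells (2,100/well) attached overnight, then compound-stimulated 90 min at 37 C in HBSS/10 mM HEPES/0.1% Tween-20 buffer; beta-galactosidase complementation read by luminescence after 1 h at ambient temperature. Dopamine 57 uM final (EC100) as control.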
D2 PAM-1 = potentiates the human D2 dopamine receptor allosterically | DiscoveRx D2 beta-arrestin cells, luminescence, 90 min; 100% = 57 uM dopamine signal | potentiation, % (no concentration beside the values) | 0.23% of 360,000 active | AID 624464; in the data active means potentiation above about 50%; inconclusive means mostly about 30% to 49%
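PathHunter beta-arrestin assay in DiscoveRx D2 cells. Compounds were added with an EC20 of dopamine (50 nM final) for 90 min at 37 deg C. Luminescence was read 1 h after detection reagent, with 57 uM dopamine as the EC100 control.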
D2 PAM-2 = D2 dopamine receptor (human) potentiation; P14416; HEK293 T-REx D2, calcium flux, EC20 dopamine potentiation; potentiation, % at 10 µM; 0.34% of 340,000 active; AID 485347;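 active means potentiation over 3 SD above the plate norm, cut at about 30% in these data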
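Primary screen. Calcium kinetics in induced HEK293 T-REx D2 cells: compound pre-addition 180 s, EC20 dopamine, 180 s more.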
D2 ag-2 = D2 dopamine receptor (human) agonism; P14416; HEK293 T-REx D2 cells, calcium flux agonist mode; activation, % at 2 µM; 0.53% of 340,000 active; AID 485358;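 active means activation over 3 SD above normal in the single-dose calcium agonist read, cut at about 30% in these data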
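Calcium-flux readout, 1 cycle/sec over 180 s following compound pin transfer, in inducible HEK293 Trex D2 cells (force-coupled); dopamine controls included. Positive calcium responses during this window marked compounds as potential agonists.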
D2 antag = antagonizes the human D2 dopamine receptor; HEK293 TREx D2 cells, calcium flux, dopamine EC80; 2% of 340,000 active; AID 485344; inhibition, % at 10 µM; in the data active means inhibition above about 30%; inactive means below that, where a call was filed
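Calcium mobilization kinetics were recorded at 1 s intervals in tetracycline-induced HEK293 T-REx D2 cells, first for 180 s after compound addition and then 180 s after EC80 dopamine.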
Of the large screens only hits and unclear results are named; the others gave an inactive call; ! = not confirmed by another sample. An excerpt weighted towards active compounds, which were near 2.4% of everything screened.

COC(=O)C1CCN(C(=O)CSc2nc3ccc(OC)cc3[nH]2)CC1	none
COc1ccc(Cl)cc1NC(=O)C1CCCN(S(=O)(=O)c2ccc3c(c2)CCCC(=O)N3)C1 (configuration not stated)	none (no result: D2 ag-1, D2 PAM-1, D2 PAM-2, D2 antag)
O=C(CN(C1CCCCC1)S(=O)(=O)c1ccccc1)NCc1ccco1	D2 PAM-2 47
O=C(NC1CCCCC1)c1ccc(CSc2nc3ccncc3n2Cc2ccccc2)cc1	none (no result: D2 ag-1, D2 PAM-1, D2 antag)
CC(=O)Nc1cccc(NC(=O)Nc2cccc3ccccc23)c1	D2 antag 46.0
CN1CCC(=C2c3ccccc3C=Cc3ccccc32)CC1	D2 antag 77
Cc1cccc(N2CCN(C(=O)CCNS(=O)(=O)c3ccc4c(c3)CCN4C(=O)C3CC3)CC2C)c1 (configuration not stated)	none (no result: D2 ag-1, D2 PAM-1, D2 antag)
CN(C)CCOC(c1ccccc1)c1ccccc1 (tested in a mixture with another compound)	none
CCOC(=O)N1CCC(NC(=O)c2ccc(CS(=O)c3ccc(Cl)cc3)o2)CC1 (configuration not stated)	none
CC(C)CCNC(=O)C1CCC(CNS(=O)(=O)c2ccc(Cl)cc2)CC1 (configuration not stated)	D2 antag 34.2
CC(=O)c1ccc(NC(=O)c2ncn(-c3ccccc3)n2)cc1	none (no result: D2 ag-1, D2 PAM-1, D2 antag)
CSc1ccc(C2Nc3cccc4cccc(c34)N2)cc1	D2 ag-1 53.9, D2 PAM-1 58.3
CC(NS(=O)(=O)c1ccc(OCC(=O)N2CCOCC2)cc1)c1ccccc1 (configuration not stated)	D2 antag 31
NC(=O)c1ccc(N2CCN(c3ccccc3F)CC2)c([N+](=O)[O-])c1	D2 PAM-2 41
Cc1cccc(CSc2nc3ccccc3c(=O)n2C)c1	D2 antag 35
COc1ccccc1N1CCN(CC(O)c2c(C)[nH]c3ccccc23)CC1 (configuration not stated)	D2 antag 65
CCOC(=O)C1(Cc2ccccc2C(F)(F)F)CCN(C2CCSC2)CC1 (configuration not stated)	D2 antag 50
CCN1CCN(c2cc(C)c3cc(NC(=S)NCCCN4CCc5ccccc5C4)ccc3n2)CC1	D2 antag 53
Cn1nnnc1Sc1ncnc2scc(-c3ccc(C(F)(F)F)cc3)c12	none (no result: D2 ag-1, D2 PAM-1)
O=C1NCCCc2c1oc1ccc(O)cc21	none
CC1=C(C(=O)Nc2ccccc2)C(C(C)C)n2nc(SCc3ccccc3C)nc2N1 (configuration not stated)	none (no result: D2 ag-1, D2 PAM-1, D2 antag)
CCOC(=O)C1CCCN(CCC(=O)Nc2c(C(=O)OC)[nH]c3cc(OC)ccc23)C1 (configuration not stated)	none
O=C(NCc1nc2ccccc2[nH]1)C1=C[C@@H](C2CC2)C[C@@H](OCc2ccc(CO)cc2)O1	none
COC(=O)c1ccc(NC(=S)NCCC2=CCCCC2)cc1	D2 antag 55
COc1ccccc1CCNC(=O)c1ccc2c(c1)c(C)c(C)n2C	none (no result: D2 ag-1, D2 PAM-1, D2 PAM-2, D2 antag)
Cc1ccc(NC2=C/C(=N/S(=O)(=O)c3cccs3)c3ccccc3C2=O)cc1C	D2 ag-1 inconclusive, D2 PAM-1 76
Cc1ccnc(N2C(=O)c3cccc4c([N+](=O)[O-])ccc(c34)C2=O)c1	D2 PAM-1 51.4
COc1ccc(C)cc1NC(=O)CSc1nnc(-c2cc3cccc(OC)c3o2)n1N	D2 antag 35.1
Cc1cc(C(=O)Cn2nc(C(=O)O)c3ccccc3c2=O)c(C)n1-c1ccc(OC(F)F)cc1	D2 PAM-2 36.5
CNC(=O)c1ccccc1NC(=O)c1ccco1	D2 PAM-2 33.6
O=C(c1ccco1)N1CCN(Cc2nnc(-c3ccccc3F)o2)CC1	D2 PAM-2 35
Cc1ccc(CN2C(=O)CCC2C(=O)NCCN2CCN(c3cccc(Cl)c3)CC2)cc1 (configuration not stated)	D2 antag 43.8
COc1cccc(-c2cc(C(F)(F)F)nc(NCCc3ccccc3)n2)c1	none (no result: D2 ag-1, D2 PAM-1, D2 antag)
Cc1oc(-c2ccc(Cl)cc2)nc1CSCC(=O)NC1CCN(Cc2ccccc2)CC1	D2 antag 56
O=C(/C=C/c1ccco1)NCC1OCCc2ccccc21 (configuration not stated)	D2 antag 31
OC(COc1ccc(Cl)cc1)CN1CCC(Cc2ccccc2)CC1 (configuration not stated)	none
COc1ccc2c(C)cc(=O)oc2c1OCC(O)CN1CCOCC1 (configuration not stated)	none (no result: D2 PAM-2, D2 ag-2, D2 antag)
C=CCN1C(=O)/C(=C/c2ccc(O)c(OC)c2)S/C1=N/c1nccs1	D2 ag-2 44.9
C[C@H](N)c1nnc(SCC(=O)c2ccc(Cl)cc2)o1	D2 antag 40
CCCNC(=O)COC(=O)c1ccc(N2CCCC2)c([N+](=O)[O-])c1	none
COc1ccc(CC(=O)Nc2cc(S(=O)(=O)N3CCCCC3)ccc2C)cc1	D2 antag 31
CCCOC(=O)c1cccc(Nc2nc(CCC)cc(=O)[nH]2)c1	none (no result: D2 ag-1, D2 PAM-1, D2 antag)
COC(=O)c1[nH]c2cccc(OC)c2c1NC(=O)CCN1CCN(c2ccccc2F)CC1	D2 ag-2 44, D2 antag 74 (no result: D2 ag-1, D2 PAM-1)
COc1cccc(NS(=O)(=O)c2ccc(S(=O)(=O)N3CCCC3)cc2)c1	none
Cc1ccc(-n2cnnn2)c2cccnc12	none
Cc1cc(C)n2nc(CNC(=O)c3cccc(N(C)C)c3)nc2n1	none (no result: D2 ag-1, D2 PAM-1, D2 antag)
Cc1cc(C)cc(N2CC(C(=O)OCC(=O)Nc3cc(C)on3)CC2=O)c1 (configuration not stated)	D2 PAM-2 41
CCN(CC)C(=O)c1sc2c(c1C)c(=O)n(-c1ccc(OC)cc1OC)c(=O)n2CC(=O)c1ccc(Cl)cc1	none (no result: D2 ag-1, D2 PAM-1, D2 antag)
Cc1ccc(NC(=O)c2cc(C)nc3c2c(C)nn3-c2cccc(Cl)c2C)c(C)c1	none (no result: D2 ag-1, D2 PAM-1, D2 antag)
O=[N+]([O-])c1ccc(NC2CCN(Cc3ccccc3)CC2)c([N+](=O)[O-])c1	none
CCOc1ccc2nc(NC(=O)c3nc(SC(C)C)ncc3Cl)sc2c1	none (no result: D2 ag-1, D2 PAM-1, D2 ag-2, D2 antag)
CCOC(=O)CNC(=O)c1ccc2c(c1)OCCO2	none
c1ccc(-c2ccccc2OCCCN2CCCC2)cc1	none
CN(CC(=O)Nc1ccc(F)c(F)c1F)C(=O)Cc1ccc2c(c1)OCCO2	D2 antag 35.1
CC1CN(C(=O)CCC(=O)N2CCN(c3cccc(C(F)(F)F)c3)CC2)c2ccccc2O1 (configuration not stated)	D2 PAM-2 30, D2 antag 41
O=C(NCc1ccc(F)cc1Cl)c1ccc(CSCc2ccccc2Cl)o1	none (no result: D2 ag-1, D2 PAM-1, D2 antag)
Cc1cc(C(=O)O[C@H]2[C@H](C)NS(=O)(=O)[C@H]3C[C@@H]4C=C[C@]23O4)cc([N+](=O)[O-])c1	none
CCOC(=O)c1[nH]c2ccc(OCC)cc2c1NC(=O)CN1CCN(c2ccccn2)CC1	D2 antag 36.1
CCOc1ccc(OCCOCCN2CCc3ccccc3C2)cc1	D2 antag 68
Cc1occc1C(=O)N/N=C/C=C/c1ccccc1[N+](=O)[O-]	D2 antag 38
O=C(c1cncc(Br)c1)N1CCN(c2ccc(N3CCOCC3)nn2)CC1	none
O=C(COc1ccccc1-c1nc(-c2ccccc2)no1)Nc1ccccc1[N+](=O)[O-]	none (no result: D2 ag-1, D2 PAM-1, D2 antag)
O=C(CCN1N=C(c2ccccc2)CCC1=O)NCCc1ccc(Cl)cc1	none (no result: D2 ag-1, D2 PAM-1, D2 antag)
COc1ccc(OCCCN2CCc3ccccc3C2)cc1	D2 antag 72
Cc1ccc(NC(=O)c2ccc(-n3cncn3)c([N+](=O)[O-])c2)cc1	none
O=C(CN(c1ccc(Cl)c(C(F)(F)F)c1)S(=O)(=O)c1ccccc1)N1CCOCC1	D2 antag 35
